PubChem BioAssay (Tox21)
Inconclusive results are not listed. Where a call stands in place of a potency, no number is given. Active and inactive are the calls of the source. Calls follow the shape of the full dose curve.

Assay: qHTS assay for small molecules that induce genotoxicity in human embryonic kidney cells expressing luciferase-tagged ATAD5 - cell viability (AID 651634); also: nearly all actives have a fitted effect of over 25% in size
Conditions: HEK293T ATAD5-luc cells viability, CellTiter-Fluor, 15.5 h; series mostly up to 83.3 µM
Text: National Center for Advancing Translational Sciences [NCATS]
NIH Chemical Genomics Center [NCGC]
U.S. Environmental Protection Agency [EPA]
National Institutes of Environmental Health Sciences [NIEHS]
National Toxicology Program [NTP]
U.S. Food and Drug Administration [FDA]
Enhanced Level of Genome Instability Gene 1 (ELG1; human ATAD5) protein levels increase in response to various types of DNA damage. Using a luciferase reporter-gene tagged with ElG1, a cell-based assay [developed by Kyungjae Myung, NHGRI, NIH] was used to measure the induction of ATAD5 in human embryonic kidney cells (HEK293T). So, increase in luciferase activity can be used to identify the compounds that cause genetic stress. In addition to genotoxicity, these cells were also used to test for cytotoxicity by measuring the protease activity within live cells.
Tox21 Assay Protocol Summary:
For cytotoxicity screening, 2,000 cells in 5 uL/well were dispensed into white, solid-bottom 1536-well plates using a Multidrop Combi (Thermo Scientific) dispenser. Following transfer of 23 nL compound or DMSO vehicle by a pin tool, the plates were incubated 15.5 hr at 37C and 5% CO2. 1 ul CellTiter-Fluor reagent (Promega, Madison, WI) was then added to each plate and following 30 min incubation at 37C, fluorescence intensity was quantified on a ViewLux CCD-based plate reader.

SMILES	Potency
CC1=C(C)C(=O)C(C(CCCCCC(=O)O)c2ccccc2)=C(C)C1=O (stereo not given)	inactive
CC(C)(C(=O)O)c1ccc(C(O)CCCN2CCC(C(O)(c3ccccc3)c3ccccc3)CC2)cc1 (stereo not given)	inactive
CCC(C)CCCC(C)(C)O (stereo not given)	inactive
CCN(CCCCOC(=O)c1ccc(OC)c(OC)c1)C(C)Cc1ccc(OC)cc1 (stereo not given)	inactive
CCc1ccc(C(=O)C(C)CN2CCCCC2)cc1 (stereo not given)	inactive
C=CC(=O)OCCCCCCCCCC	inactive
CCCC1CCOC(C)S1 (stereo not given)	inactive
CCCCCCCCCCCCSCCOCCO	inactive
Clc1cccc(C(c2ccc3nc[nH]c3c2)n2ccnc2)c1 (stereo not given)	inactive
COc1cc(C)c(Cc2cnc(N)nc2N)cc1OC	inactive
CC(=O)Oc1cccc2c1C(=O)c1c(OC(C)=O)cc(C(=O)O)cc1C2=O	inactive
Cc1c(Cl)cccc1[N+](=O)[O-]	inactive
[O-][n+]1ccc(Cl)cc1	inactive
COc1cccc([C@H](O)C2CCN(CCc3ccc(F)cc3)CC2)c1OC	inactive
Cc1c(-c2cccnc2)c2ccccc2n1CCCCC(=O)O	inactive
CCCCCCCCNC	inactive
CC/C=C/CCO	inactive
C=CC(C)CCC=C(C)C (stereo not given)	inactive
Cc1c(Cl)cccc1Nc1ccccc1C(=O)O	inactive
CC1(C)CC(=O)CC(C)(C)N1	inactive

SMILES	Potency
C/C=C1\[C@H]2C=C(C)C[C@]1(N)c1ccc(=O)[nH]c1C2	inactive
CC(=O)c1cccnc1	inactive
CCCCCO	inactive
CCCCCCC/C=C/C=O	inactive
CCOC(C)OCC	inactive
CCCCOC(=O)C(C)Oc1ccc(Oc2ccc(C(F)(F)F)cn2)cc1 (stereo not given)	inactive
OCCCO	inactive
CCCCCCCCCCCCN1CCOCC1	inactive
COc1ccc(C(=O)Nc2ccccc2)cc1[N+](=O)[O-]	inactive
C=C(C)C(=O)OCCCCCCCCCCOC(=O)C(=C)C	inactive
CC(C(=O)O)c1ccc2c(c1)Cc1cccnc1O2 (stereo not given)	inactive
CO[C@@H]1[C@@H](O[C@@H]2O[C@H](C)[C@@H](O[C@H]3C[C@@](C)(O)[C@@H](O)[C@H](C)O3)[C@H](N(C)C)[C@H]2O)[C@@H](CC=O)C[C@@H](C)[C@@H](O[C@@H]2CC[C@H](N(C)C)[C@@H](C)O2)/C=C/C=C/C[C@@H](C)OC(=O)C[C@H]1OC(C)=O	inactive
CCCCCCCCS	inactive
CS(C)=O	inactive
O=C(O)c1c2ccccc2cc2ccccc12	inactive
CCCCCCCCCCCCCCCCN	inactive
N#CCCCC(C#N)CCC#N (stereo not given)	inactive
CCCCC(CC)COCCC#N (stereo not given)	inactive
CCCC(=O)OCCC(C)C	inactive
O=C(O)COCC(=O)O	inactive
